The text below walks through data of paper PMC12820563, “FoxP3 forms a head-to-head dimer in vivo and stabilizes its multimerization on adjacent microsatellites”.

In all, about 16,000 sequences were measured (“rpm ratio (pull-down/input)”: median about 0.5, highest 2% from about 5.5 on). The sample holds the highest values, similar sequences and a random draw of the others, so the mix is not that of the screen.

The test has as its target T1, MBP-FoxP3dN (Mus musculus, UniProt Q99JB6 188-423).
T1 sequence: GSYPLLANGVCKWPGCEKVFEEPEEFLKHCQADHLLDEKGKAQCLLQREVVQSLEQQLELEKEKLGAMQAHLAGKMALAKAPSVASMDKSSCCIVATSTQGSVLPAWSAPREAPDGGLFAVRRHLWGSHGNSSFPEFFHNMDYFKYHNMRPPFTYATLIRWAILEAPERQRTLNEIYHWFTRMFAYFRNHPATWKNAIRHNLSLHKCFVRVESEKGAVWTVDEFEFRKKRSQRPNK
Nature of the test: PD-seq (MBP pull-down with sequencing); 20 mM Tris-HCl pH 7.5, 100 mM NaCl, 1.5 mM MgCl2, 0.4 uM protein, 0.1 uM dsDNA library, 30 min, room temperature, amylose pull-down; high values mean tight binding. The settings on record: protein: recombinant; tags: His6-MBP; chain copies: 2; dsDNA, one strand shown. A digest of the protocol:
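E. coli-expressed mouse FoxP3 or FoxP1 fragment, N-terminus removed and tagged with His6-MBP, was used at 0.4 µM against 0.1 µM of a Klenow-filled degenerate double-stranded DNA library. After 30 min at room temperature in Tris pH 7.5 buffer with NaCl and MgCl2, complexes were pulled down on amylose resin and washed three times. Binding is pull-down over input reads-per-million enrichment from pooled replicates of the proteinase K-released, PCR-barcoded, Illumina-sequenced DNA.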
On to “GATGATTGTTCTCCCAGCTGATGAATTCATGAAATCGAGTAAACAAATTTTCCTAATCTTTCTGTTCAAGCGCCATCTAC”, for which the binding signal is 0.289 RPM ratio (pull-down/input).

Turning to “GATGATTGTTCTCCCAGCTGATGAATTAAAGCTGTCGAGTAAACAAATTTTCCTAATCTTTCTGTTCAAGCGCCATCTAC”, the binding signal is 0.47 RPM ratio (pull-down/input). In the case of “GATGATTGTTCTCCCAGCTGATGAATTTGTTTCCTCGAGTAAACAAATTTTCCTAATCTTTCTGTTCAAGCGCCATCTAC” it was 5.92 RPM ratio (pull-down/input); in that of “GATGATTGTTCTCCCAGCTGATGAATTGGGACTGTCGAGTAAACAAATTTTCCTAATCTTTCTGTTCAAGCGCCATCTAC”, 0.673 RPM ratio (pull-down/input); in that of “GATGATTGTTCTCCCAGCTGATGAATTTGGGTGGTCGAGTAAACAAATTTTCCTAATCTTTCTGTTCAAGCGCCATCTAC”, 0.682 RPM ratio (pull-down/input). In the case of “GATGATTGTTCTCCCAGCTGATGAATTATATTTGTCGAGTAAACAAATTTTCCTAATCTTTCTGTTCAAGCGCCATCTAC” it was 5.66 RPM ratio (pull-down/input); in that of “GATGATTGTTCTCCCAGCTGATGAATTCAGCATTTCGAGTAAACAAATTTTCCTAATCTTTCTGTTCAAGCGCCATCTAC”, 5.86 RPM ratio (pull-down/input); in that of “GATGATTGTTCTCCCAGCTGATGAATTGTGATTGTCGAGTAAACAAATTTTCCTAATCTTTCTGTTCAAGCGCCATCTAC”, 4.91 RPM ratio (pull-down/input). Regarding “GATGATTGTTCTCCCAGCTGATGAATTTGCTGTATCGAGTAAACAAATTTTCCTAATCTTTCTGTTCAAGCGCCATCTAC”, the binding signal was 4.72 RPM ratio (pull-down/input).

For the sequence “GATGATTGTTCTCCCAGCTGATGAATTATTTTGGTCGAGTAAACAAATTTTCCTAATCTTTCTGTTCAAGCGCCATCTAC”, the binding signal was 0.995 RPM ratio (pull-down/input).

With “GATGATTGTTCTCCCAGCTGATGAATTTTGCTACTCGAGTAAACAAATTTTCCTAATCTTTCTGTTCAAGCGCCATCTAC”, the binding signal is 2.59 RPM ratio (pull-down/input). The result for “GATGATTGTTCTCCCAGCTGATGAATTCAGCTCATCGAGTAAACAAATTTTCCTAATCTTTCTGTTCAAGCGCCATCTAC” reads 0.381 RPM ratio (pull-down/input); that for “GATGATTGTTCTCCCAGCTGATGAATTACTCCACTCGAGTAAACAAATTTTCCTAATCTTTCTGTTCAAGCGCCATCTAC”, 0.339 RPM ratio (pull-down/input).

For the sequence “GATGATTGTTCTCCCAGCTGATGAATTTGTCATTTCGAGTAAACAAATTTTCCTAATCTTTCTGTTCAAGCGCCATCTAC”, the binding signal was 5.68 RPM ratio (pull-down/input). Turning to “GATGATTGTTCTCCCAGCTGATGAATTGGTTAACTCGAGTAAACAAATTTTCCTAATCTTTCTGTTCAAGCGCCATCTAC”, the binding signal was 0.469 RPM ratio (pull-down/input). In the case of “GATGATTGTTCTCCCAGCTGATGAATTTGTAATGTCGAGTAAACAAATTTTCCTAATCTTTCTGTTCAAGCGCCATCTAC” it was 3.87 RPM ratio (pull-down/input).

As to “GATGATTGTTCTCCCAGCTGATGAATTGGATTTATCGAGTAAACAAATTTTCCTAATCTTTCTGTTCAAGCGCCATCTAC”, the binding signal was 1.47 RPM ratio (pull-down/input). The result for “GATGATTGTTCTCCCAGCTGATGAATTTTATGCATCGAGTAAACAAATTTTCCTAATCTTTCTGTTCAAGCGCCATCTAC” reads 1.54 RPM ratio (pull-down/input); that for “GATGATTGTTCTCCCAGCTGATGAATTTTGCACGTCGAGTAAACAAATTTTCCTAATCTTTCTGTTCAAGCGCCATCTAC”, 3.32 RPM ratio (pull-down/input). Take “GATGATTGTTCTCCCAGCTGATGAATTCAGCAGCTCGAGTAAACAAATTTTCCTAATCTTTCTGTTCAAGCGCCATCTAC”: the binding signal is 0.994 RPM ratio (pull-down/input). With “GATGATTGTTCTCCCAGCTGATGAATTATGAATCTCGAGTAAACAAATTTTCCTAATCTTTCTGTTCAAGCGCCATCTAC”, the binding signal was 2.3 RPM ratio (pull-down/input). The result for “GATGATTGTTCTCCCAGCTGATGAATTGTGTAATTCGAGTAAACAAATTTTCCTAATCTTTCTGTTCAAGCGCCATCTAC” reads 3.19 RPM ratio (pull-down/input); that for “GATGATTGTTCTCCCAGCTGATGAATTGCCTGCGTCGAGTAAACAAATTTTCCTAATCTTTCTGTTCAAGCGCCATCTAC”, 0.937 RPM ratio (pull-down/input); that for “GATGATTGTTCTCCCAGCTGATGAATTCCCCGCATCGAGTAAACAAATTTTCCTAATCTTTCTGTTCAAGCGCCATCTAC”, 0.735 RPM ratio (pull-down/input). In the case of “GATGATTGTTCTCCCAGCTGATGAATTGTGTCCCTCGAGTAAACAAATTTTCCTAATCTTTCTGTTCAAGCGCCATCTAC” it was 2.1 RPM ratio (pull-down/input); in that of “GATGATTGTTCTCCCAGCTGATGAATTTCCTGCATCGAGTAAACAAATTTTCCTAATCTTTCTGTTCAAGCGCCATCTAC”, 0.719 RPM ratio (pull-down/input).

Turning to “GATGATTGTTCTCCCAGCTGATGAATTTCATACATCGAGTAAACAAATTTTCCTAATCTTTCTGTTCAAGCGCCATCTAC”, the binding signal was 0.449 RPM ratio (pull-down/input). For the sequence “GATGATTGTTCTCCCAGCTGATGAATTTGCTTTCTCGAGTAAACAAATTTTCCTAATCTTTCTGTTCAAGCGCCATCTAC”, the binding signal was 5.95 RPM ratio (pull-down/input).

Turning to “GATGATTGTTCTCCCAGCTGATGAATTGCATCCATCGAGTAAACAAATTTTCCTAATCTTTCTGTTCAAGCGCCATCTAC”, the binding signal was 5.42 RPM ratio (pull-down/input). On to “GATGATTGTTCTCCCAGCTGATGAATTTCTGTCCTCGAGTAAACAAATTTTCCTAATCTTTCTGTTCAAGCGCCATCTAC”, for which the binding signal was 0.313 RPM ratio (pull-down/input).

Take “GATGATTGTTCTCCCAGCTGATGAATTTTGGCATTCGAGTAAACAAATTTTCCTAATCTTTCTGTTCAAGCGCCATCTAC”: the binding signal was 5.56 RPM ratio (pull-down/input).
